Screens (PubChem)
NR2F2 inh – NR2F2 transcriptional activity inhibitors, primary screen, cell-based, luciferase reporter, HEK293T, luminescence; COUP transcription factor 2 (Homo sapiens), P24468; HEK293T NGFI-A luciferase reporter; inhibition, % at 8.6 µM; 0.7% of 370,000 active;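 active = inhibition above a per-plate cutoff, mean inhibition of test wells between control levels plus 3 SD, cut at about 38% in these data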;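 also: cells cotransfected with COUP-TFII expression vector driving the NGFI-A reporter; 0% = median of COUP-TF2 test wells and 100% = reporter-only cells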
LRH-1 inv ag – LRH-1 (NR5A2) inverse agonists, primary screen, cell-based, luminescence, HEK293T, StAR-luciferase reporter | Nuclear receptor subfamily 5 group A member 2 (Homo sapiens), O00482 | inhibition, % at 3.6 µM | LRH-1 transfected, 24 h | 0.13% of 360,000 active;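 active = inhibition above the mean inhibition of all tested compounds plus 3 SD, cut at about 73% in these data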;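 also: 0% = DMSO wells and 100% = reporter-only cells lacking LRH-1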
SRC3 inh – SRC3 coactivator transcriptional activity inhibitors, primary screen, cell-based, luminescence; 0.17% of 360,000 active; inhibition, % at 3.6 µM; HEK293 GAL4-SRC3 luciferase reporter;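 active = inhibition above a per-campaign cutoff, the mean of all compounds plus 3 SD, cut at about 60% in these data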;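 also: 0% = DMSO-treated cells and 100% = gossypol-treated cells at 36 µM; higher means less SRC3-driven luciferase light from the GAL4 reporter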
Target sequence (Q9Y6Q9 whole entry, looked up, the tested form may be a part): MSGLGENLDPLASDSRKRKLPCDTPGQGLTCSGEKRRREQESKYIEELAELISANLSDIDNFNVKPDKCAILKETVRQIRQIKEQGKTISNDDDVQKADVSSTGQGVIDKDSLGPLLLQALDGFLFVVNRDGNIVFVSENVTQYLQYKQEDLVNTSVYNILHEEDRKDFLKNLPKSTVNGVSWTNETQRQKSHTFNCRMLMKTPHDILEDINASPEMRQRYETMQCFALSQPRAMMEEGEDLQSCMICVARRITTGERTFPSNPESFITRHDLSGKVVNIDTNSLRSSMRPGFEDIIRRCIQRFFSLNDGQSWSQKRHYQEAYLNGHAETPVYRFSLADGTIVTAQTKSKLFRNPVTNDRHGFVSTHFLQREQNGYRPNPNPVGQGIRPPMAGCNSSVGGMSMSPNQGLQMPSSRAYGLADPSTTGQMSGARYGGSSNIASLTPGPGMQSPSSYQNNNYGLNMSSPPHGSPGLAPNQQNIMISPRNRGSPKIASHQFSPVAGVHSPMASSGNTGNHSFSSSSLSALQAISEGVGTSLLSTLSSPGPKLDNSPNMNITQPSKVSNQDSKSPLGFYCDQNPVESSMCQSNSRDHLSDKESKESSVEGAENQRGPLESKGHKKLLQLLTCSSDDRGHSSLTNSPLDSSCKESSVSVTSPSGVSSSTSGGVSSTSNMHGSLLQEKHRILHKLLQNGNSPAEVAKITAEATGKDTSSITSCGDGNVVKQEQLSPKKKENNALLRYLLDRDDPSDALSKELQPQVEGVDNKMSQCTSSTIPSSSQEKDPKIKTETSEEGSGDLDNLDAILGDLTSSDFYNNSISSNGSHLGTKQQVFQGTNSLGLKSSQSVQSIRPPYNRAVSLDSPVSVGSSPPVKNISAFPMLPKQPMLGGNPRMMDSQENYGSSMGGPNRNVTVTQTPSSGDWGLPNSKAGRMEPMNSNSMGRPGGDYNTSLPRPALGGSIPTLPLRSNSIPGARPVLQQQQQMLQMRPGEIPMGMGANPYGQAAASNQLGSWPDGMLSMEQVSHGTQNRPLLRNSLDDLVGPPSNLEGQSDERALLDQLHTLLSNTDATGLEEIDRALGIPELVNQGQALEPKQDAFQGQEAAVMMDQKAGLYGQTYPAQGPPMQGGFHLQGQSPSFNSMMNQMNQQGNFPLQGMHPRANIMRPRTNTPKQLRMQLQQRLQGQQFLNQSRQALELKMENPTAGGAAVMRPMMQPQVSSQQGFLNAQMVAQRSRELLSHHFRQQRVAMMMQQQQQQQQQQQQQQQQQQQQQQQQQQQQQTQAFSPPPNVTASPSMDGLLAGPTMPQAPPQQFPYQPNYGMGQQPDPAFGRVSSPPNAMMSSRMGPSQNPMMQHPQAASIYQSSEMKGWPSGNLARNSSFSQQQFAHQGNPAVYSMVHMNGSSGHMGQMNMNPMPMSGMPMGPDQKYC
Gli-Sufu antag – Gli-Sufu pathway antagonists, primary screen, luciferase luminescence, Sufu-KO-LIGHT cells, uHTS; Sufu-KO-LIGHT fibroblasts, Gli luciferase reporter luminescence; inhibition, % at 5 µM; 0.74% of 340,000 active; AID 588413, 2011;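 active = inhibition above about 55%, limit read from the data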;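 also: 0% = DMSO-treated cells and 100% = wells with medium but no cells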
NCOA2 inhibitor – inhibition of GAL4-SRC2 driven luciferase reporter, primary screen, SRC2 inhibitor project, cell-based, luminescence; 0.17% of 370,000 active; inhibition, % at 9 µM; Nuclear receptor coactivator 2 (Homo sapiens), Q15596; HEK293 GAL4-SRC2 luciferase reporter;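 active = inhibition above the mean inhibition of all tested compounds plus 3 SD, set per campaign, cut at about 52% in these data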;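 also: 0% = DMSO treated cells and 100% = cells given Gossypol at 36 µM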
NCOA1 inh – SRC1 coactivator transcriptional activity inhibitors, primary screen, cell-based, luminescence. Nuclear receptor coactivator 1 (Homo sapiens), Q15788. HEK293 GAL4-SRC1 luciferase reporter. inhibition, % at 3.6 µM. 0.12% of 360,000 active. AID 588354, 2011;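 active = inhibition above the campaign mean plus 3 SD, with each screening campaign given its own cutoff, cut at about 60% in these data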;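 also: 0% = DMSO treated cells and 100% = gossypol at 36 µM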
Gli-Sufu confirm – Gli-SUFU pathway antagonists, confirmation, single concentration, luciferase luminescence, Sufu-KO-LIGHT cells | shares compounds with Gli-Sufu antag | Gli luciferase reporter | AID 602428, 2012 | 40% of 2,500 active | inhibition, % at 5 µM;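 active = mean inhibition at 5 µM reaching about 45%, limit read from the data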;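 also: plate controls were DMSO-treated cells for no effect and wells lacking cells for full effect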
Gli cytotox – cytotoxicity in Sufu-KO-LIGHT cells, confirmation, cytotoxicity control for Gli-SUFU antagonist project, cell-based, ATP luminescence, single concentration. cytotoxicity, % at 5 µM. AID 651994, 2013. shares compounds with Gli-Sufu antag. 32% of 2,500 active;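 active = mean cytotoxicity at 5 µM above about 25%, limit read from the data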;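 also: cells exposed to compound overnight for roughly 16 to 18 hours; plate controls were DMSO wells with cells for no effect and medium without cells for full effect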
Wnt3a cs – Wnt3a reporter signal inhibition, confirmation, counter-screen for Gli-SUFU antagonist project, Wnt-LIGHT cells, luminescence, single concentration. shares compounds with Gli-Sufu antag. Wnt3a-driven luciferase reporter. inhibition, % at 6.25 µM. 20% of 2,500 active;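 active = mean inhibition above about 25%, limit read from the data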
* = called active by the depositor. A selection: hits, their analogues and other compounds. The true share with any hit is near 1.3%.

For O=[N+]([O-])c1ccc(-[n+]2c(-c3ccccc3)cc(-c3ccccc3)cc2-c2ccccc2)cc1 the results were NR2F2 inh 14, LRH-1 inv ag 13, SRC3 inh 9, Gli-Sufu antag 7, NCOA2 inhibitor -10 and NCOA1 inh 5.
For c1cncc(-c2ccc3n2Cc2cnnn2-c2ccccc2-3)c1 the results were NR2F2 inh 6 and NCOA2 inhibitor 37.
Screening CCOc1cccc(N2C(=O)/C(=C/c3ccco3)C(=O)NC2=S)c1 returned NR2F2 inh -15, LRH-1 inv ag 7, SRC3 inh -4, Gli-Sufu antag 55*, NCOA2 inhibitor -26, NCOA1 inh 21, Gli-Sufu confirm 12, Gli cytotox 0 and Wnt3a cs 5.
C=C(C=O)CC1CC(O)[C@]2(C)OC3CC4OC5C[C@]6(C)O[C@]7(C)CCC8OC9C[C@]%10(C)OC%11C(C)=CC(=O)OC%11CC%10OC9C[C@@H](C)C8OC7CC6O[C@]5(C)CC5OC5C4OC3CC2O1 (some centres not stated) was read as LRH-1 inv ag -27, SRC3 inh -34, Gli-Sufu antag 75* and NCOA1 inh -23.
`C#CCOC(=O)C1=CCCN(C)C1` gave NR2F2 inh -1, LRH-1 inv ag -7, SRC3 inh -1, Gli-Sufu antag -17, NCOA2 inhibitor 16 and NCOA1 inh -2.
For CC(C)[C@H]1C(=O)O[C@@H]2CCN3CC=C(COC(=O)[C@](C)(O)[C@]1(C)O)[C@H]23 the results were NR2F2 inh 8, LRH-1 inv ag -21, SRC3 inh -7, Gli-Sufu antag 7, NCOA2 inhibitor -10 and NCOA1 inh 2.
`O=c1[nH]c(=S)n(Cc2ccc(F)cc2)c(O)c1C=NCc1cccnc1` gave NR2F2 inh 1, LRH-1 inv ag 25, SRC3 inh 7, Gli-Sufu antag 72*, NCOA2 inhibitor -4, NCOA1 inh -14, Gli-Sufu confirm 22, Gli cytotox -5 and Wnt3a cs -14.
Screening CCC1(OC(=O)CN)C(=O)OCc2c1cc1n(c2=O)Cc2cc3ccccc3nc2-1 (configuration not stated) returned LRH-1 inv ag 87*, SRC3 inh 69*, Gli-Sufu antag 82*, NCOA1 inh 27, Gli-Sufu confirm 59*, Gli cytotox 59* and Wnt3a cs -83.
CCOc1ccc(-c2cc(C)[n+](CCO)c(-c3ccc(OCC)cc3)c2)cc1 was read as NR2F2 inh 8, LRH-1 inv ag 20, SRC3 inh 20, Gli-Sufu antag 64*, NCOA2 inhibitor -9, NCOA1 inh -7, Gli-Sufu confirm 60*, Gli cytotox 34* and Wnt3a cs -47.
For Cc1sc2ccccc2c1CC1=NCCN1 the results were NR2F2 inh -13, LRH-1 inv ag 0, SRC3 inh 6, Gli-Sufu antag 61*, NCOA2 inhibitor 12 and NCOA1 inh 6.
For CC1=CC2OC3CC4OC(=O)C=CC=CC(=O)OCCC(C)C(O)C(=O)OCC2(CC1O)C4(C)C31CO1 (configuration not stated) the results were LRH-1 inv ag 97*, SRC3 inh 93*, Gli-Sufu antag 88*, NCOA1 inh 94*, Gli-Sufu confirm 96*, Gli cytotox 82* and Wnt3a cs 104*.
Screening Cc1c(N=Cc2c(O)n(Cc3ccc(F)cc3)c(=O)[nH]c2=O)c(=O)n(-c2ccccc2)n1C returned NR2F2 inh -13, LRH-1 inv ag 5, SRC3 inh 20, Gli-Sufu antag 63*, NCOA2 inhibitor -15, NCOA1 inh -8, Gli-Sufu confirm 23, Gli cytotox 4 and Wnt3a cs -26.
CN1CCCN(C(=O)COc2ccc(F)cc2Cl)CC1 was read as NR2F2 inh -12, LRH-1 inv ag -3, SRC3 inh -6, Gli-Sufu antag 11, NCOA2 inhibitor 7 and NCOA1 inh 2.
Screening COc1cccc(OC)c1C1=NCC(=O)Nc2c1oc1ccc(Br)cc21 returned NR2F2 inh -60, LRH-1 inv ag 30, SRC3 inh 6, Gli-Sufu antag 57*, NCOA2 inhibitor -11 and NCOA1 inh -4.
O=C(COc1ccc(Cl)cc1)N1CCN(C2CCCC2)CC1 was read as NR2F2 inh -1, LRH-1 inv ag 14, SRC3 inh 1, Gli-Sufu antag 29, NCOA2 inhibitor -19 and NCOA1 inh 5.
`Cc1[nH]nc2ccc(-c3cncc(OC[C@@H](N)Cc4c[nH]c5ccccc45)c3)cc12` gave LRH-1 inv ag 99*, SRC3 inh 94*, Gli-Sufu antag 93* and NCOA1 inh 94*.
C1=C(c2c[nH]c3ccccc23)CCN(Cc2ccccc2)C1 was read as NR2F2 inh 37, LRH-1 inv ag -4, SRC3 inh 18, Gli-Sufu antag 55*, NCOA2 inhibitor -9, NCOA1 inh -2, Gli-Sufu confirm 20, Gli cytotox 20 and Wnt3a cs -50.
For NC(=O)c1cc([N+](=O)[O-])cc([N+](=O)[O-])c1 the results were NR2F2 inh -1, LRH-1 inv ag 14, SRC3 inh -3, Gli-Sufu antag 16, NCOA2 inhibitor -7 and NCOA1 inh 2.
Screening CCN1/C(=C\C=C\C2=[N+](CC)c3ccccc3C2(C)C)C(C)(C)c2ccccc21 returned LRH-1 inv ag 91*, SRC3 inh 81*, Gli-Sufu antag 94* and NCOA1 inh 75*.
CC(C)(C)c1cc([N+](=O)[O-])cc(C(C)(C)C)c1O was read as NR2F2 inh 21, Gli-Sufu antag 51, NCOA2 inhibitor -11, Gli-Sufu confirm 77*, Gli cytotox 42* and Wnt3a cs 72*.
